# Reference: PubChem BioAssay (EPA / NIEHS)
# Where “and” joins values, the source holds several entries; their conditions need not be identical. Equal values may be shown once. Records with an inconclusive call do not appear. Some structures have more than one record in an assay (separate samples or runs), and their calls can disagree. Calls of active or inactive are those of the source. The calls were made as follows: active = hit-call score of the fitted dose curve at least 0.9, where 1 is the maximum; inconclusive = response in the unintended direction; inactive = score below 0.9.
# Biological target: Cellular tumor antigen p53 (Homo sapiens) (UniProt P04637)
# Sequence (P04637 whole entry, looked up): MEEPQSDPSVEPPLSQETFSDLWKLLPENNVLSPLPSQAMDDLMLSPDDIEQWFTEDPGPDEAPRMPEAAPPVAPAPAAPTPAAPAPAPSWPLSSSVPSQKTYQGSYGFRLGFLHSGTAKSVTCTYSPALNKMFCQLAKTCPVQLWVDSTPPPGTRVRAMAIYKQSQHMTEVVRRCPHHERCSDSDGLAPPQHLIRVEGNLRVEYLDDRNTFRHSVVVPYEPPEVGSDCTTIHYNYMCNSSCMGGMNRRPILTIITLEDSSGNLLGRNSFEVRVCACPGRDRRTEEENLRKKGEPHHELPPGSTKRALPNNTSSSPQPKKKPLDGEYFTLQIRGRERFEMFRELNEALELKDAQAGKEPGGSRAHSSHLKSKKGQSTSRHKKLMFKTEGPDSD
# Assay: TOX21_p53_BLA_p5_ratio: Tox21 HCT-116 p53 Agonism Beta-lactamase Assay, Ratio, Phase 5 (AID 2283599)
# Description: TOX21_p53_BLA_p5 is a cell-based, single-readout assay that uses HCT116, a human intestinal cell line, […] in a 1536-well plate.TOX21_p53_BLA_p5_ratio is an assay readout measuring reporter gene via receptor activity and designed using inducible reporter (beta lactamase induction) detected with GAL4 b-lactamase reporter gene. The signal is derived from the ratio of cleaved (ch2) to uncleaved (ch1) reporter gene substrate used as the measure of target activity.Data from the assay component TOX21_p53_BLA_p5_ratio was analyzed into 1 assay endpoint. This assay endpoint, TOX21_p53_BLA_p5_ratio, was analyzed in the positive analysis fitting direction relative to DMSO as the negative control and baseline of activity. Using a type of inducible reporter, gain-of-signal activity can be used to understand changes in the reporter gene as they relate to the gene TP53. Furthermore, this assay endpoint can be referred to as a primary readout, because this assay has produced multiple assay endpoints and this ratio serves a reporter gene function to understand target activity. To generalize the intended target to other relatable targets, this assay endpoint is annotated to the DNA binding intended target family, where the subfamily is tumor suppressor.
# Thawing Method: Place 14 mL of pre-warmed thaw medium into a 15 mL of conical tub. Remove the vial of cells to be thawed from liquid nitrogen and thaw rapidly by placing at 37C in a water bath with gentle agitation for 1-2 minutes. Decontaminate the vial by wiping with 70% ethanol before opening in a biological safety cabinet. Transfer the vial contents drop-wise into 14 mL of thaw medium in a sterile 15-mL conical tub. Centrifuge cells at 900 rpm for 4 minutes and resuspend in thaw medium. Transfer contents to the T75 tissue culture flask containing Thaw Medium and place flask in a humidified 37C/5% CO2 incubator. Switch to growth medium at first passage.Propagation Method: Aspirate medium, rinse once in DPBS, add 0.25% Trypsin/EDTA and swirl to coat the cell evenly. Add an equal volume of Growth Medium to inactivate Trypsin after 2-3 minutes incubation at 37C. Centrifuge cells at 900 rpm for 4 minutes and resuspend in growth medium. Cell should be passage or fed at least twice a week.Assay Protocol: Harvest cells from culture in growth medium and resuspend in assay medium. 2.2 Dispense 4000 cells/5 uL/well into 1536-well black/clear bottom plates using a Multidrop dispenser. After the cells were incubated at 37C for 5 hours, 23 nL of compounds dissolved in DMSO were transferred to the assay plate by a PinTool resulting in a 217-fold dilution. Incubate the plates for 16 hours at 37C, 5% CO2. Add 1 uL of 6X LiveBLAzer FRET B/G (CCF4-AM) Substrate Mixture to each well using a BioRAPTR dispenser and incubate the plates at room temperature for 2 hours. Measure fluorescence intensity at 460 and 530 nm emission and 405 nm excitation by an Envision detector. Data is expressed as the ratio of 460nm/530nm emissions. Add 4 uL of Cell-titer Glo to each well using BioRAPTR and incubate the plates at room temperature for 2 hours. Measure fluorescence intensity by a VewLux plate reader.
SMILES,AC50,outcome
CCC(C)(C)C(=O)OC1=C(c2ccc(Cl)cc2Cl)C(=O)OC12CCCCC2,28.4 µM (active),
CCOCN(C(=O)CCl)c1c(C)cccc1CC,,inactive
CCN(CC)C(=O)SCc1ccc(Cl)cc1,,inactive
ClC1C(Cl)C(Cl)C(Cl)C(Cl)C1Cl (configuration not stated),86.7 µM (active),inactive
CCC(C)(NC(=O)c1cc(Cl)c(C)c(Cl)c1)C(=O)CCl (configuration not stated),72.2 µM (active),
CN1CSC(=S)N(C)C1,,inactive
COP(=S)(OC)Oc1ccc([N+](=O)[O-])cc1,,inactive
CNC(=O)Oc1cccc(N=CN(C)C)c1,,inactive
COc1nn(CSP(=S)(OC)OC)c(=O)s1,,inactive
CC(C)(C)C(O)C(Oc1ccc(Cl)cc1)n1cncn1 (configuration not stated),,inactive
CC1(C)C(C=C(Cl)Cl)C1C(=O)OC(C#N)c1ccc(F)c(Oc2ccccc2)c1 (configuration not stated),,inactive
O=C(Nc1ccccc1)Nc1cnns1,,inactive
N#Cc1c(Cl)c(Cl)c(Cl)c(C#N)c1Cl,85.4 µM (active) and 17.1 µM (active),
OCCOc1ccccc1,,inactive
Oc1cc(Cl)ccc1Oc1ccc(Cl)cc1Cl,81.1 µM (active),inactive
O=S1OCC2C(CO1)C1(Cl)C(Cl)=C(Cl)C2(Cl)C1(Cl)Cl (configuration not stated),87.3 µM (active) and 73.3 µM (active),
CCCN(CCOc1c(Cl)cc(Cl)cc1Cl)C(=O)n1ccnc1,75.3 µM (active),inactive

SMILES,AC50,outcome
CC(C)OC(=O)Nc1cccc(Cl)c1,,inactive
O=S(=O)(O)C(F)(F)C(F)(F)C(F)(F)C(F)(F)C(F)(F)C(F)(F)C(F)(F)C(F)(F)F,,inactive
CNC(=O)Oc1ccccc1OC(C)C,,inactive
O=C(O)COc1ccc(Cl)cc1Cl,,inactive
COP(=S)(OC)Oc1ccc(SC)c(C)c1,,inactive
O=C(O)C(F)(F)C(F)(F)C(F)(F)C(F)(F)C(F)(F)C(F)(F)C(F)(F)F,,inactive
O=C(O)CCCOc1ccc(Cl)cc1Cl,,inactive
CC[C@H](C)[C@H]1O[C@]2(C=C[C@@H]1C)C[C@@H]1C[C@@H](C/C=C(\C)[C@@H](O[C@H]3C[C@H](OC)[C@@H](O[C@H]4C[C@H](OC)[C@@H](O)[C@H](C)O4)[C@H](C)O3)[C@@H](C)/C=C/C=C3\CO[C@@H]4[C@H](O)C(C)=C[C@@H](C(=O)O1)[C@]34O)O2 (tested in a mixture with another compound),31.4 µM (active),inactive
CC(C)(C)C(O)/C(=C\c1ccc(Cl)cc1Cl)n1cncn1 (configuration not stated),,inactive
CC1(c2ccc(Oc3ccccc3)cc2)OC(=O)N(Nc2ccccc2)C1=O (configuration not stated),46.4 µM (active),
O=C1c2ccccc2C(=O)N1SC(Cl)(Cl)Cl,14.1 µM (active) and 12.9 µM (active),
O=[N+]([O-])c1c(Cl)c(Cl)c(Cl)c(Cl)c1Cl,,inactive
C[C@H]1[C@H](c2ccc(Cl)cc2)SC(=O)N1C(=O)NC1CCCCC1,,inactive
CCc1ccc(C(=O)NN(C(=O)c2cc(C)cc(C)c2)C(C)(C)C)cc1,,inactive
Oc1ccc(Cl)cc1Cc1ccccc1,79 µM (active) and 86.7 µM (active),
CC(C)N(C(=O)COc1nnc(C(F)(F)F)s1)c1ccc(F)cc1,,inactive
